# Records with an inconclusive call do not appear. Calls of active or inactive are those of the source. How the source made its calls: active means hit-call score of the fitted dose curve at least 0.9, where 1 is the maximum; inconclusive means response in the unintended direction; inactive means score below 0.9.
# Molecular target: Estrogen receptor (Homo sapiens) (UniProt P03372)
# Experiment: ATG_ERa_TRANS: Attagene TRANS-FACTORIAL HepG2 Assay for human Estrogen Receptor alpha (ERa) (AID 2282970)
# Settings: HepG2 Attagene TRANS ERa GAL4 reporter, mRNA
# Protocol: ATG_TRANS is a cell-based, multiplexed-readout assay that uses HepG2, a human liver cell line, with measurements taken at 24 hours after chemical dosing in a 24-well plate.ATG_ERa_TRANS is one of 30 assay component(s) measured or calculated from the ATG_TRANS assay. It is designed to make measurements of mRNA induction, a form of inducible reporter, as detected with fluorescence intensity signals by Reverse transcription polymerase chain reaction (RT-PCR) and Capillary electrophoresis technology.Data from the assay component ATG_ERa_TRANS was analyzed into 1 assay endpoint. This assay endpoint, ATG_ERa_TRANS, was analyzed in the positive analysis fitting direction relative to DMSO as the negative control and baseline of activity. Using a type of inducible reporter, measures of mRNA for gain-of-signal activity can be used to understand the reporter gene at the transcription factor-level as they relate to the gene ESR1. Furthermore, this assay endpoint can be referred to as a primary readout, because this assay has produced multiple assay endpoints where this one serves a reporter gene function. To generalize the intended target to other relatable targets, this assay endpoint is annotated to the nuclear receptor intended target family, where the subfamily is steroidal.
# Human liver HepG2 cells are transiently transfected with multiple reporter transcription units (MRTUs) in 6-well plates using FuGene 6 reagent (Roche; 3 ml FuGene/1 mg DNA). The MRTU constructs are regulated by a cis-regulating element (promoter). […] A major difference between the CIS and TRANS system is that in CIS activities of endogenous TFs are measured, whereas the TRANS assay evaluates changes in activities of exogenous, chimeric NR-Gal4 proteins. […] At the end of 24 hour incubation, total RNA was isolated using TriZol reagent (Invitrogen). The isolated RNA is then reverse-transcribed using oligo(dT) primer and Mo-MLV reverse transcriptase (Invitrogen) with DNAse I (Ambion) treatment for 30 min. The one-tenth of the produced cDNA was amplified by PCR using Taq DNA polymerase (Invitrogen) and two reporter sequence-specific primers. The PCR products were fluorescently labeled by primer extension with 6-arboxyfluorescein (6-FAM) 5'-labeled reporter sequence-specific primer (2 min at 95 C, 20 s at 68 C and 10 min at 72 C) and these products were digested with 5U of HpaI (New England Biolabs) for 2h at 37 C. […] The raw capillary electrophoresis data was processed using Attagraph software (Attagene).
# Estrogen receptor (Homo sapiens), sequence (P03372 whole entry, looked up): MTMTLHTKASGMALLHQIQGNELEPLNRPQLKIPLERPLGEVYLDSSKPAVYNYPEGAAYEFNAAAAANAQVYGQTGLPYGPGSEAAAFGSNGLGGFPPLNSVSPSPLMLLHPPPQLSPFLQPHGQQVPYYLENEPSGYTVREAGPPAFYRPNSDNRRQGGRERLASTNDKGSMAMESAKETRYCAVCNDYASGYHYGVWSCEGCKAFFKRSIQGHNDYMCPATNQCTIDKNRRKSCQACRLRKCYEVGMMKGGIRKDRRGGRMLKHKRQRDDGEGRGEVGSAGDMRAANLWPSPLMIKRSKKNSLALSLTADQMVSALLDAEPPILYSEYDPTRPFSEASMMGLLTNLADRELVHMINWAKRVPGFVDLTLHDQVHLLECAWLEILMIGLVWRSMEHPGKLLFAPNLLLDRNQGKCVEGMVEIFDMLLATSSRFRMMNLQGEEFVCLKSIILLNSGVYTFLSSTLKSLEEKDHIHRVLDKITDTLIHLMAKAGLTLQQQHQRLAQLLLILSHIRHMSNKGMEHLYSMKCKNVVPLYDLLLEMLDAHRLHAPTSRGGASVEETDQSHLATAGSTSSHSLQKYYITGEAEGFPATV
Structure (SMILES),AC50,outcome
CCCc1cc(=O)[nH]c(=S)[nH]1,8.12 µM (active),
C=CCc1ccc(O)c(OC)c1,41.4 µM (active),
CCc1c(C(=O)NN2CCCCC2)nn(-c2ccc(Cl)cc2Cl)c1-c1ccc(Br)cc1,,inactive
c1cc(-c2ccncc2)ccn1,,inactive
CC(C)c1ccc(C(=O)N=C(N)N)cc1S(C)(=O)=O,68.6 µM (active),
CC(CO)OC(C)CO (stereo not given) (tested in a mixture with another compound),,inactive
Cc1cccc(C)c1O,31.9 µM (active),
COc1cccc2c1C(=O)c1c(O)c3c(c(O)c1C2=O)C[C@@](O)(C(=O)CO)C[C@@H]3O[C@H]1C[C@H](N)[C@H](O)[C@H](C)O1,,inactive
FC(F)(F)C(F)(F)C(F)(F)C(F)(F)C(F)(F)C(F)(F)CCI,,inactive
CCCCCCCCCCO,,inactive
COC(=O)c1ccc(O)cc1,63.8 µM (active),
Nc1ccccc1N,,inactive
CCOc1ccc2c(c1)C(C)=CC(C)(C)N2,40.7 µM (active),
CCCCCCCCCCCC(=O)OC,,inactive
C[Si]1(C)O[Si](C)(C)O[Si](C)(C)O[Si](C)(C)O1,38.8 µM (active),
CN1CCN(Cc2cc(-c3ccc4[nH]c(=O)oc4c3)co2)[C@@H](c2ccc(F)cc2)C1,,inactive
CCCCCCC(=O)OCC,17.6 µM (active),
Cc1cc(NC(=O)C(=O)O)cc(C)c1Oc1ccc(O)c2c1CCC2,,inactive
Cc1ccc(Cl)cc1,,inactive
CC=Cc1ccc(O)c(OC)c1,,inactive

Structure (SMILES),AC50,outcome
Oc1ccc2c(c1)OC[C@@H](N1CCC(O)(c3ccc(F)cc3)CC1)[C@H]2O,6.61 µM (active),
CCCCOC(=O)CCCCCCCCC(=O)OCCCC,,inactive
Cc1nc(-c2ccc3c(c2)CCN(CCC2CCC(NC(=O)/C=C/c4ccc(F)cc4)CC2)CC3)no1 (stereo not given),,inactive
CCCCCCOCCO,,inactive
C=CCOC(=O)c1ccccc1C(=O)OCC=C,76.7 µM (active),
CC(=O)OCCOCCOCCOC(C)=O,,inactive
C1CCC(SSC2CCCCC2)CC1,27.4 µM (active),
CNCc1cc(F)ccc1Oc1ccc(Cl)c(Cl)c1,,inactive
CC(=O)Oc1ccccc1C(=O)O,,inactive
CCCCCCCC=O,,inactive
O=C(OCCCCCOC(=O)c1ccccc1)c1ccccc1,,inactive
Cc1c(C(=O)O)c(O)cc2c1C(=O)c1c(O)c([C@@H]3O[C@H](CO)[C@@H](O)[C@H](O)[C@H]3O)c(O)c(O)c1C2=O,,inactive
CCCCCC(=O)O,,inactive
CC1=C(/C=C/C(C)=C/C=C/C(C)=C/CO)C(C)(C)CCC1,4.28 µM (active),
Oc1ccc2ccccc2c1N=Nc1ccccc1,2.86 µM (active),
Nc1ccc2c(c1)C(=O)c1ccccc1C2=O,13.6 µM (active),
O=C(O)Cc1ccccc1Nc1c(Cl)cccc1Cl,,inactive
CCCCC(CC)COC(=O)CC(C(=O)OCC(CC)CCCC)S(=O)(=O)O (stereo not given),,inactive
CC(=O)C(C)=CC1C(C)=CCCC1(C)C (stereo not given),29.8 µM (active),
C[C@]12C=CC(=O)C=C1CC[C@@H]1[C@@H]2C(=O)C[C@@]2(C)[C@H]1CC[C@]2(O)C(=O)CO,58.3 µM (active),

# — PubChem BioAssay (EPA / NIEHS)
